# High-throughput results from PubChem.
# Pf growth 48h: inhibits P. falciparum growth in the first generation, 48 h | P. falciparum luciferase growth in erythrocytes, 48 h | Potency, µM (titrated, usually from 28.7 µM), inactives show at the top dose activity change, negative = inhibition, most hits filed as inhibitors | hit rate 5.9% among 310,000 | AID 504832; further: potency means the concentration at half of the fitted maximal effect; on the % scale 0 is the no-effect control and ±100 the full control effect
#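 Luciferase-expressing P. falciparum in infected erythrocytes (2% hematocrit, 0.1% parasitemia final) in RPMI 1640/0.5% Albumax were exposed to compound for 48 hours at 37 C, 5% CO2; growth read as luminescence.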
# Pf growth 96h: P. falciparum growth inhibition at 96 hours | Potency, µM (doses to about 28.7 µM), for the others: top-dose activity change, negative = inhibition, most hits filed as inhibitors | P. falciparum luciferase reporter growth, 96 h | hit rate 6.9% among 320,000 | AID 504834; further: potency means the concentration at half of the fitted maximal effect; on the % scale 0 is the no-effect control and ±100 the full control effect
#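 Infected RBCs, 2% Hct / 0.05% parasitemia final; luciferase-reporter P. falciparum; cpd 96 h, 37 C, 5% CO2; luciferase detection reagent; luminescence.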
# CHX counter: counter-screen for Shiga toxin inhibitors: cycloheximide protein synthesis inhibition; cell reporter, cycloheximide protein synthesis inhibition counterscreen; max response, %; hit rate 12% among 300,000; AID 2314; in the data active means max response mostly above about 13%, no sharp cut-off; inactive means mostly below about 14%; further: read at 38.3 µM for the half of the compounds with a filed dose; 0% is about no effect
# Sm TGR block: blocks Schistosoma mansoni thioredoxin glutathione reductase; Q962Y6; purified TGR, DTNB reduction, TNB absorbance 405 nm; Potency, µM (series often up to 114 µM), inactives show top-dose activity change, negative = inhibition, actives largely listed as inhibitors; hit rate 3% among 360,000; further: potency means the concentration at half of the fitted maximal effect; on the % scale 0 is the no-effect control and ±100 the full control effect; nearly all actives have a fitted effect of over 60% in size
#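 Kinetic colorimetric format: TGR-catalysed, NADPH-driven DTNB reduction monitored via TNB absorbance. Enzyme dispensed at 20 nM; compound exposure 15 min at room temperature before reaction start.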
# Shiga inhibitor: blocks Shiga toxin action in Vero cells; Vero cells, Shiga toxin protein synthesis inhibition reporter; inhibition, % at 38.7 µM; hit rate 9.2% among 290,000; in the data active means inhibition mostly above about 28%, no sharp cut-off; inactive means mostly below about 43%; further: 0% is about no effect
# NS1 inh: influenza NS1 inhibition | hit rate 0.4% among 270,000 | Potency, µM (top dose mostly 46.1 µM), inactives show at the top dose activity, positive = more growth; calls by dose curve; further: potency means the concentration at half of the fitted maximal effect; actives are rising curves; nearly all actives have a fitted effect of over 50% in size
#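 In this qHTS, NS1 from influenza A is expressed in budding yeast, where it slows growth. Cells are switched from glucose to 2% galactose medium (pH 6.0, -URA), treated with compound, and growth recovery is read at OD600.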
# * hit, by the source's call; i = inactive; ? = inconclusive; . = no result shown; [ ] = dose if it differs, or a comment. Rows were chosen to be rich in hits. Some 21% of all compounds tested hit in one or more screens of this group. Unless noted, the call rests on the fitted dose curve; in most records, active means well fitted curve in the direction sought with a large enough effect; inconclusive means small, poorly fitted or top-dose-only effect, or another doubt; inactive means no such curve, though single readings can be large; an effect the other way counts as inactive or inconclusive.
SMILES,Pf growth 48h,Pf growth 96h,CHX counter,Sm TGR block,Shiga inhibitor,NS1 inh
N/C(=N\OS(=O)(=O)c1ccc(Cl)cc1)c1ccccn1,37.3%,-10.8%,16.9*,-0.3%,55.6*,.
COc1ccc(C(=O)Nc2ccc(N3CCOCC3)cc2)cc1S(=O)(=O)N1CCOCC1,43.1%,9.1%,.,5.8%,.,.
Cc1cc(N2CCN(C(=O)c3ccco3)CC2)n2nc(-c3cccc(Cl)c3)cc2n1,9.28µM*,5.1%,-3.1,-33.1%,46.2,-70.7%
CC(=O)C=NCC(=O)O,.,.,.,.,.,-0.3%
Cc1ccc(-n2ncc(C(=O)NCC3CCN(C4CCCC4)C3)c2C2CCN(C(=O)OC(C)(C)C)CC2)cc1 (centres undefined),?,?,-7.2,?,-5.1,-2.0%
CCc1ccc(Nc2cc(C)nc3ncnn23)cc1,3.29µM*,0.8%,-1.8,0.7%,.,-3.6%
CCOc1cc(C#N)c(NC(=O)c2ccc(OC)c(S(=O)(=O)N3CCN(c4ccccc4)CC3)c2)cc1OCC,.,.,.,-17.9%,.,.
CCc1cccc(CC)c1NC(=O)CCS(=O)(=O)c1ccc(Br)s1,.,.,.,0.5%,.,.
O=C1CCCc2sccc2N1,19.1%,3.29µM*,7.8,4.1%,30.8,15.3%
CC1(C)CC(=O)C(C(c2ccc(Br)cc2)C2C(=O)CC(C)(C)CC2=O)C(=O)C1,111.1%,?,-3.4,17.8µM*,-10.7,-7.2%
CS(=O)(=O)Nc1ccc2c(c1)nc1n2CCOC1,-2.8%,-7.8%[5.75 µM],-0.4,-0.4%,-27.8,8.6%
CCCCOC(=O)CSc1nnc(N)s1,13.1%,12.8%,9.1,1.4%,13.3,7.9%
CCCCn1c(C)cc2c(c1=O)C1O[C@](CCCC)(Cc3cc(C#N)ccc31)O2,?,19.1%[5.75 µM],0.3,-31.3%[22.9 µM],i,21.0%
CC(C)(C)c1ccc(CN2C3=NCCCN3c3ccccc32)cc1,3.7µM*,0.8%,-5.4,-23.5%,-7.3,-0.8%
Cc1[nH]nc(Nc2ccc(C(C)C)cc2)c1[N+](=O)[O-],27.5%,18.9%,57.4*,-6.0%,54.5*,-6.4%
Cc1ccc(C(C)(C)NC(=O)C2CCC(=O)N(C3CCCCCC3)C2)cc1 (centres undefined),-1.3%,12.5%,42.0*,12.1%,86.3*,-1.3%
COC(=O)c1cccc(Nc2c(-c3ccc(OC)cc3)nc3nc[nH]n23)c1,.,.,.,-0.5%,.,.
COc1ccc(CN2CCNC(=O)C2CC(=O)NCC(C)(C)N2CCOCC2)cc1C (centres undefined),18.1%,?,4.0,-35.2%,18.1,15.4%
O=C(OCCN1CCOCC1)c1ccccc1,8.6%,29.1%,2.9,-19.7%,8.2,15.0%
O=C1CSC(c2ccc(Cl)cc2)N1c1cccnc1 (centres undefined),-2.3%,-1.6%,7.4,-3.9%,-12.5,-0.5%
O=c1[nH]c(-c2ccncc2)nc2ccccc12,32.9%,7.38µM*,-2.9,0.0%,-2.0,-88.7%
COc1ccc(-c2c[n+]3c(n2-c2ccccc2)SCC3)cc1,?,?,0.6,-2.3%,-9.4,1.8%
Cc1cccc(C)c1OCc1cc(C(=O)N2CCCC2c2nonc2C)no1 (centres undefined),?,-1.6%,40.5,-3.2%,17.6,-42.9%
Cc1[nH]n(-c2ccccc2)c(=O)c1C=NC1CCCCC1,27.3%,-13.3%,14.0*,8.8%,48.9*,.
CCN(c1ccccc1)S(=O)(=O)c1ccc(Cl)c(C(=O)N2CCCC2)c1,-11.2%,?,.,-4.8%,.,.
SMILES,Pf growth 48h,Pf growth 96h,CHX counter,Sm TGR block,Shiga inhibitor,NS1 inh
Cc1ccc(NC(=O)N2CCC(c3ccccc3)C2)cc1C (centres undefined),249.9%,39.0%[1.15 µM],52.6*,1.1%,100.7*,.
CC1CCCc2sc3nc(NCc4ccco4)n4ncnc4c3c21 (centres undefined),?,-2.1%,23.5*,?,55.4,-96.4%
CCC1c2ccc(C)n2CCN1C(=O)Nc1ccccc1C(=O)OC (centres undefined),5.22µM*,145.8%,6.9,-31.7%,-5.5,13.7%
CCC(C)NC(=O)C1CCN(S(=O)(=O)c2ccc3c(ccn3CC)c2)CC1 (centres undefined),.,.,.,-0.8%,.,.
O=C(c1cncc(Br)c1)N1CCc2ccccc2C1,.,-26.3%,-1.4,8.3%,-3.1,-12.9%
COc1cc(NC(=O)c2cccs2)c(OC)cc1NC(=O)CCC(=O)Nc1ccc(C)cc1,-1.7%,1.1%,0.7,1.8%,2.8,8.1%
Cc1cc(OCc2cc(C(=O)N3CCC(Oc4cccnc4)CC3)no2)cc(C)c1Cl,-14.6%,36.5%,11.2,8.3%,18.9,-44.9%
Cc1[nH]n(-c2ccccc2)c(=O)c1-c1ccc(Cl)cc1,.,2.08µM*,11.8,-1.2%,10.4,-52.0%
CCCC(=O)NC(=S)Nc1cccc(Cl)c1N1CCCCC1,7.38µM*,8.28µM*,-0.7,-15.8%,-3.0,-9.4%
Cc1cc(C)c2nc(NNC(=O)c3ccc(S(=O)(=O)N4CC(C)CC(C)C4)cc3)sc2c1 (centres undefined),2.62µM*,1.85µM*,1.8,-0.5%,11.0,-10.4%
CCc1ccc(-c2nc(CS(=O)CC(=O)NCCc3ccc(Cl)cc3)c(C)o2)cc1 (centres undefined),.,.,.,31.6µM*,.,.
CCOc1ccc(CCNC(=O)CS(=O)Cc2nc(-c3ccc(C)cc3)oc2C)cc1 (centres undefined),4.6%,6.6%,1.1,22.4µM*,-1.7,13.4%
COc1ccc(/C=N/n2c(C)nc3c([nH]c4ccccc43)c2=O)cc1CN1CCCC(C)(C)C1,11.7µM*,5.22µM*,-0.6,-0.9%,20.9,-2.5%
COc1ccc(C(CC(=O)NCc2ccc(Cl)cc2)N2Cc3ccccc3C2=O)cc1OC (centres undefined),.,.,.,2.7%,.,.
Cc1cccc(C)c1OCC(=O)NCc1nnc(SCC(=O)NC2CCCCC2)n1C,11.7µM*,26.9%,-1.7,14.1%,-4.7,-2.5%
CC(=O)c1ccc(NC(=O)c2ccc3snnc3c2)cc1,18.9%,25.5%,50.0*,-0.7%,65.2*,-3.9%
COC(=O)CSc1nnc(CNC(=O)c2ccc(S(=O)(=O)N3CCOCC3)cc2)n1C,7.6%,30.8%,6.3,16.7%,6.6,.
CC(C)(C)C1CCc2onc(C(=O)NCc3ccc(F)cc3)c2C1 (centres undefined),18.4%,0.2%,-2.8,9.8%,3.7,-71.5%
CCC(C)NC(=O)Nc1ccc(F)c(Cl)c1 (centres undefined),19.6%,-11.4%,22.6*,-0.1%,34.3,2.1%
CCN(CC)C(=S)NC(=O)Cc1ccccc1,36.8%,?,-1.5,6.1%[57.1 µM],15.2,2.0%
COC(=O)/C(=C1/Oc2ccc(C(C)(C)C)cc2S1)C(F)(F)F,56.9%,?,50.1*,-3.6%,9.7,-9.1%
